Assay results as given in PubChem BioAssay AID1259240 (Keith Lab, Institute of Cancer Science, University of …, 2017).
The source made the active and inactive calls. No stated cut-off is given here; in the data, active means fold change mostly below about -2 (no sharp cut-off); inactive means mostly above about -1.8.

Assay: modulation of TERT promoter-driven luciferase – cell-based, luciferase reporter, human, primary screen (AID 1259240)
Details: A2780 TERT promoter luciferase reporter, 16 h; at 20 µM, fold versus average of vehicle-only wells

Row | SMILES | fold change | outcome
1 | COc1cc(Nc2nc3ccccc3n3cnnc23)cc(OC)c1OC | 1.1 (inactive) | 
2 | CCOC(=O)Cn1c(=O)oc2cc(S(=O)(=O)NC3CCCC(C)C3C)ccc21 (stereo not given) | 1.21 (inactive) | 
3 | CCOC(=O)C(Sc1nnc(-c2c[nH]c3ccccc23)n1C)C(=O)OCC |  | inactive
4 | CCNc1nc(NCC)nc(C(=O)OCCO)n1 | 1.24 (inactive) | 
5 | CC(CCc1ccco1)NC(=O)Cn1ncc2c1-c1ccccc1OC2 (stereo not given) | 1.12 (inactive) | 
6 | COc1ccc(OC)c(S(=O)(=O)c2cc3cccc(OC)c3oc2=O)c1 | -1.07 (inactive) | 
7 | Cc1ccc2nc(NCc3ccc(F)cc3)c3nncn3c2c1 | 1.08 (inactive) | 
8 | Cn1c(=O)oc2cc(S(=O)(=O)N3CCC(C(=O)Nc4nccs4)CC3)ccc21 | 1.31 (inactive) | 
9 | Cc1nn(CC(=O)Nc2sc3c(c2C#N)CCCCC3)c(C)c1[N+](=O)[O-] | -1.25 (inactive) | 
10 | CN(C1=NS(=O)(=O)c2cc([N+](=O)[O-])ccc21)c1ccccc1 | -2.35 (active) | 
11 | O=C1Nc2ccccc2/C1=C\c1cn(Cc2ccccc2F)c2ccccc12 | -1.04 (inactive) | 
12 | CCOC(=O)N1CCC(Nc2c(N3CC(C)CC(C)C3)c(=O)c2=O)CC1 (stereo not given) | 1.09 (inactive) | 
13 | COc1ccc(C2CC(c3cccs3)=NN2C(=O)CSc2ncnc3ccccc23)cc1 (stereo not given) | 1.14 (inactive) | 
14 | CCC1(C)Cc2ccccc2-c2nc(NCCO)n(-c3ccccc3)c(=O)c21 (stereo not given) | -1.48 (inactive) | 
15 | O=C(NC1CCCCC1)C1CCCN(S(=O)(=O)c2cnc[nH]2)C1 (stereo not given) | -1.72 (inactive) | 
16 | CCCCCNC(=O)c1ccc(NC2=NC3CS(=O)(=O)CC3S2)cc1 (stereo not given) | 1.22 (inactive) | 
17 | COc1ccccc1OCC(O)Cn1c(=N)n(CCN2CCOCC2)c2ccccc21 (stereo not given) | -1.29 (inactive) | 
18 | CCCCN(CC)S(=O)(=O)c1ccc2c(c1)n(C)c(=O)c(=O)n2C | 1.13 (inactive) | 
19 | CC(=O)Oc1ccccc1-c1nc2s/c(=C\c3cccc(Br)c3)c(=O)n2n1 | 1.36 (inactive) | 
20 | O=C(O)COc1ccc(/C=C2/NC(=O)N(c3ccccc3)C2=O)cc1 | -1.53 (inactive) | 

Row | SMILES | fold change | outcome
21 | COC(=O)CN1C(=O)CN(c2nc(C)cc(C)n2)C1=O | -1.08 (inactive) | 
22 | CCOC(=O)C1=C(CS(=O)(=O)c2ccc(C)cc2)NC(=O)NC1c1ccccc1 (stereo not given) | 1.64 (inactive) | 
23 | COc1ccc(C2C=C(c3cccnc3)Nc3nc4ccccc4n32)cc1 (stereo not given) |  | inactive
24 | Fc1ccc(CNc2nnc(Cc3ccncc3)c3ccccc23)cc1 | -1.53 (inactive) | 
25 | CC(C)C(C(=O)O)N1C(=O)/C(=C/c2cccs2)SC1=S (stereo not given) | -3.32 (active) | 
26 | CS(=O)(=O)Nc1ccc(C2=NN(C(=O)c3ccco3)C(c3ccco3)C2)cc1 (stereo not given) | 1.01 (inactive) | 
27 | Cn1c(CC(=O)NC(C)(C)CO)c(Sc2ccccc2)c2ccccc21 | -2.11 (active) | 
28 | CCCc1nnc(NC(=O)Nc2ccccc2Cl)s1 | -1.54 (inactive) | 
29 | CCN(CC)CCNc1nc2c(c(=O)[nH]c(=O)n2C)n1Cc1cccc(C)c1 | -1.42 (inactive) | 
30 | N=C1C(c2nc3ccccc3c(=O)[nH]2)=C(O)CN1c1ccc(Cl)c(Cl)c1 |  | active
31 | c1ccc2c(c1)CCN2c1nnc(Cc2ccncc2)c2ccccc12 | -1.29 (inactive) | 
32 | Cc1cc(C)n(-c2nc3ccccc3n3nnnc23)n1 | 1.46 (inactive) | 
33 | CCOc1cc2c(cc1OCC)C(c1ccc(Br)cc1)CC(=O)N2 (stereo not given) | 1.18 (inactive) | 
34 | CC1CCCC(C)N1C(=O)CN1C(=O)COc2ccc(S(=O)(=O)N3CCCCCC3)cc21 (stereo not given) | -1.25 (inactive) | 
35 | CCCN(CCC)C(=O)Cn1c(=O)oc2cc(S(=O)(=O)N3CC(C)CC(C)C3)ccc21 (stereo not given) | 1.03 (inactive) | 
36 | CN(CC(=O)NC(C)(C)C)S(=O)(=O)c1ccc2c(c1)c(=O)n(C)c(=O)n2C | -1.36 (inactive) | 
37 | Cc1ccc(C2CC(=O)Nc3cc4c(cc32)OCCO4)cc1Br (stereo not given) | -1.14 (inactive) | 
38 | CC(C)CCSc1nc(-c2ccc([N+](=O)[O-])cc2)nc2c1c(=O)n(C)c(=O)n2C | 1.2 (inactive) | 
39 | CCCCN(C)C(=O)Cn1ncc2c3ccccc3n(C)c2c1=O | 1.16 (inactive) | 
40 | O=C(c1ccc(CSCc2ccccc2F)o1)N1CCN(c2ccc(N3CCOCC3)nn2)CC1 | 1.7 (inactive) | 
